Test results taken from PubChem BioAssay.
Activity calls are given as the source filed them. Unless noted, how the calls were made is not given here.

Assays:
[1] = compounds binding Alexa647 anti-His antibody – biochemical, small-molecule microarray, 635 nm fluorescence, artefact control for SMM control protein annotation, primary screen (AID 1128); details: higher = more signal;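 further: score merges feature fluorescence with signal-to-noise for each printed compound spot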
[2] = system: Human papillomavirus type 1a E7 protein (residues 1-88); test: HPV1a E7 small-molecule binders, primary screen, biochemical, small-molecule microarray, residues 1-88, 635 nm (AID 1129); details: small-molecule microarray binding, fluorescence 635 nm; higher = more signal
[3] = target: Focal adhesion kinase 1 (Homo sapiens) (UniProt Q05397); test: PTK2 protein binding on printed compound slides – biochemical, small-molecule microarray, 635/667 nm fluorescence, BSA, DTT, primary screen (AID 1130); details: 635 nm fluorescence, higher = more signal;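 further: composite of spot emission at 667 nm and signal to noise over triplicate slides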
[4] = system: Fibrinogen (Alexa647-labelled); test: Alexa647-fibrinogen binding to printed small molecules – biochemical, small-molecule microarray, 635/667 nm fluorescence, artefact control for SMM control-protein annotation, profiling panel (AID 1131); details: fibrinogen-A647 binding fluorescence, higher = more signal;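 further: z-score merges 667 nm fluorescence with per-spot signal-to-noise over triplicate slides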
[5] = target: Follistatin (Homo sapiens) (UniProt P19883); test: FST protein binding to printed compounds – biochemical, small-molecule microarray, 635/667 nm fluorescence, primary screen (AID 1132); details: 635 nm fluorescence, higher = more signal
[6] = target: Fibroblast growth factor 2 (Homo sapiens) (UniProt P09038); test: basic fibroblast growth factor binding to printed compounds – biochemical, small-molecule microarray, 635/667 nm fluorescence, primary screen (AID 1133); details: FGF2, fluorescence 635/667, higher = more signal
[7] = JC-1 mitochondrial potential readout, lung cancer cells – cell-based, A549, JC-1 fluorescence, basal, 24 h, 100 nL, profiling panel (AID 1138); details: higher = more signal;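 further: A549 lung adenocarcinoma cells under basal conditions with no added stimulus; test concentration not given here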
[8] = system: Lefty1; test: Lefty1 protein binding to printed compounds – biochemical, small-molecule microarray, 635/667 nm fluorescence, primary screen (AID 1139); details: fluorescence 635/667, higher = more signal
[9] = system: wheat germ agglutinin (Triticum aestivum), Alexa647-labelled; test: Alexa647-WGA lectin binding to printed small molecules – biochemical, small-molecule microarray, 635/667 nm fluorescence, artefact control for SMM control-protein annotation, profiling panel (AID 1140); details: WGA-A647 binding, 635 nm fluorescence, higher = more signal;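 further: score merges 667 nm feature emission with signal to noise over triplicate slides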
[10] = target: Luciferin 4-monooxygenase (Photinus pyralis) (UniProt P08659); test: inhibition of purified Photinus pyralis luciferase – biochemical, luminescence, purified enzyme, 2006 set, primary screen (AID 1141); details: purified firefly luciferase, SteadyGlo luminescence, 30 min; higher = more signal, called active from +8 up or from −8 down;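 further: cell-free assay with purified firefly luciferase at 100 ng per well in PBS; test concentration not given here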
[11] = system: Wnt5a (protein binding on small-molecule microarray); test: small molecules binding Wnt5a protein – biophysical, small-molecule microarray, 635/667 nm fluorescence, primary screen (AID 1142); details: 635 nm fluorescence, higher = more signal;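 further: fluorescence read at 667 nm with signal to noise per printed feature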
[12] = ATP-based viability of Huh7 replicon cells – cell-based, CellTiter-Glo luminescence, basal, 48 h, cytotoxicity control for HCV replication inhibitor project, primary screen (AID 1143); details: higher = more signal, called active from +8 up or from −8 down;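 further: Huh7 hepatoma cells carrying a hepatitis C replication reporter with no stimulus; test concentration not given here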
[13] = Pseudomonas biofilm growth suppression – PAO1 strain, BacTiter-Glo luminescence, LB-PBS, primary screen (AID 1144); details: P. aeruginosa PAO1 biofilm, 12 h, higher = more signal
[14] = basal CRE-LacZ reporter activity in PC12 – cell-based, unstimulated, primary screen (AID 1145); details: no forskolin, luminescence, 4.5 h, higher = more signal, called active from +8 up or from −8 down
[15] = forskolin-driven CRE-LacZ activity in PC12 – cell-based, CRE-LacZ reporter, forskolin-stimulated, primary screen (AID 1146); details: luminescence, 4.5 h, higher = more signal, called active from +8 up or from −8 down;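 further: PC12 cells with 6xCRE LacZ reporter stimulated by forskolin 10 µM; beta-galactosidase reporter signal reflecting CREB driven transcription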
[16] = target: Streptavidin (Streptomyces avidinii) (UniProt P22629); test: compounds binding control protein streptavidin – biophysical, small-molecule microarray, 635/667 nm fluorescence, artefact control for SMM compound annotation, primary screen (AID 1147); details: higher = more signal;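 further: signal reflects streptavidin binding to arrayed compounds as a control protein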
[17] = probe aInhba binding on compound microarray – biochemical, small-molecule microarray, 635/667 nm fluorescence, primary screen (AID 1148); details: higher = more signal;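 further: score merges 667nm spot fluorescence with signal-to-noise for antibody binding to printed compounds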
[18] = target: Torsin-1A (Homo sapiens) (UniProt O14656); test: TOR1A wild-type binding on microarray – cell lysate, small-molecule microarray, lysate, 635/667 nm, primary screen (AID 1149); details: COS7 hTOR1A-WT lysate, 635 nm fluorescence, higher = more signal
[19] = target: Torsin-1A (Homo sapiens) (UniProt O14656); test: torsin A mutant lysate binding on microarrays – cell lysate, small-molecule microarray, COS7 lysate, 635/667 nm fluorescence, primary screen (AID 1150); details: COS7 hTOR1A mutant lysate, 635 nm fluorescence, higher = more signal;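 further: score pools 667 nm emission and signal to noise measuring lysate protein binding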
[20] = system: Sonic hedgehog protein (Shh); test: Sonic hedgehog microarray binding compounds – biochemical, small-molecule microarray, 635/667 nm fluorescence, primary screen (AID 1151); details: 635 nm fluorescence, higher = more signal;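 further: Shh protein binding to compounds spotted on small-molecule microarray slides; score combines spot fluorescence intensity with signal-to-noise across triplicate slides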

Sequence of Focal adhesion kinase 1 (Homo sapiens) (Q05397 whole entry, looked up): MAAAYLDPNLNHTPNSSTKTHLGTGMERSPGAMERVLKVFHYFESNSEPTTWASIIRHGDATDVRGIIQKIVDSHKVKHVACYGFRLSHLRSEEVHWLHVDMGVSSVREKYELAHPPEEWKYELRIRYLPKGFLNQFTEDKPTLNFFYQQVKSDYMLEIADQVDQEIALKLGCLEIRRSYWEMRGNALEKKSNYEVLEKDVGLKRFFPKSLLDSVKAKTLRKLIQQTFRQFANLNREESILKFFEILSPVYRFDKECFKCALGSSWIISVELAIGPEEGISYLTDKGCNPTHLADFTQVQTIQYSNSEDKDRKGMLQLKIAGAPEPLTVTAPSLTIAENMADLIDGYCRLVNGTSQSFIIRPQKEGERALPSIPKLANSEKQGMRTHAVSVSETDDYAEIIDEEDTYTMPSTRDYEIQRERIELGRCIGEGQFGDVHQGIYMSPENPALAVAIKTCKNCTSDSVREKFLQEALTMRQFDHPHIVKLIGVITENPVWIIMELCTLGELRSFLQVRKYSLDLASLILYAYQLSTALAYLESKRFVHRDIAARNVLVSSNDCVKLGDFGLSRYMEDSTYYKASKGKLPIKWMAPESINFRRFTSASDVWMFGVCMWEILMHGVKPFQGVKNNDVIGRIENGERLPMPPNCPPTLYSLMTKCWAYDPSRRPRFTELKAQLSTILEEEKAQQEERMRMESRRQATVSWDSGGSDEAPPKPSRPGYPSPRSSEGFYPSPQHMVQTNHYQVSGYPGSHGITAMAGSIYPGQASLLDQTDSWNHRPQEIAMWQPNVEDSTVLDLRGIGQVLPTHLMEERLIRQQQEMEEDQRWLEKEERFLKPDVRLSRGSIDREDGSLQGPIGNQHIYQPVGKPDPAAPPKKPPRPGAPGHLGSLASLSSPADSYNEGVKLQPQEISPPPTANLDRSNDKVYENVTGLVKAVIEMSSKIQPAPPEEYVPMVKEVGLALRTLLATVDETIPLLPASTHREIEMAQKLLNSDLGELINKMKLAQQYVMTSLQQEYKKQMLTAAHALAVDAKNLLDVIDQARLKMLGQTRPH
Sequence of Follistatin (Homo sapiens) (P19883 whole entry, looked up): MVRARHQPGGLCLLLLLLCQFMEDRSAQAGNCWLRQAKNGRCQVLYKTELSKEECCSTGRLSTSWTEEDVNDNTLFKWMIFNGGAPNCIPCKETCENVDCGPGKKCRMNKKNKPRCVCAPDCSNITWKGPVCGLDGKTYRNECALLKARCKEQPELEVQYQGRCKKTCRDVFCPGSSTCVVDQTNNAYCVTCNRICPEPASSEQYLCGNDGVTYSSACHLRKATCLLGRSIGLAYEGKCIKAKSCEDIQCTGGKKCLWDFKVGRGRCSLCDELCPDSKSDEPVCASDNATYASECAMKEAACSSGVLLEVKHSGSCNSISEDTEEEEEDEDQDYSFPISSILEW
Sequence of Torsin-1A (Homo sapiens) (O14656 whole entry, looked up): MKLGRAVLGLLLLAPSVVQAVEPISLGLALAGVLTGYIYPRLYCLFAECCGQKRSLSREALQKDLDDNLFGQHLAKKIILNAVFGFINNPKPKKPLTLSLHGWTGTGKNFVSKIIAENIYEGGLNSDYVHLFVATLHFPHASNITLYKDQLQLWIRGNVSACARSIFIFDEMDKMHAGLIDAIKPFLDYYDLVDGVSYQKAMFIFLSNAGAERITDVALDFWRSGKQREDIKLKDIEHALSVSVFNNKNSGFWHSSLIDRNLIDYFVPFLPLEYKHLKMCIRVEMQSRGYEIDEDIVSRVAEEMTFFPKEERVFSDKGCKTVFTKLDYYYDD
Sequence of Fibroblast growth factor 2 (Homo sapiens) (P09038 whole entry, looked up): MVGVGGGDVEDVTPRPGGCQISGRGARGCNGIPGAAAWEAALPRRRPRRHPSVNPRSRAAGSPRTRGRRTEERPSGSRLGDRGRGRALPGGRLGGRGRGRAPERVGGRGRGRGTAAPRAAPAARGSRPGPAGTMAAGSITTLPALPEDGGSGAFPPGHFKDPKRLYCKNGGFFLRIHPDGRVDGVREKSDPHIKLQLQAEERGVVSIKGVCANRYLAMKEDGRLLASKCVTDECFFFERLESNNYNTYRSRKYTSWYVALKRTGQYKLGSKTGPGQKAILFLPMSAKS
Sequence of Streptavidin (Streptomyces avidinii) (P22629 whole entry, looked up): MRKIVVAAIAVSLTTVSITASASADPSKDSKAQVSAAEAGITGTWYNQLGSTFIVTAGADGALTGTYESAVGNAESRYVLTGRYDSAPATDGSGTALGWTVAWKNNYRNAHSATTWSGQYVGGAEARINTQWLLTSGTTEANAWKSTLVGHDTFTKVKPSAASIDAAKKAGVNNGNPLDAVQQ
Sequence of Luciferin 4-monooxygenase (Photinus pyralis) (P08659 whole entry, looked up): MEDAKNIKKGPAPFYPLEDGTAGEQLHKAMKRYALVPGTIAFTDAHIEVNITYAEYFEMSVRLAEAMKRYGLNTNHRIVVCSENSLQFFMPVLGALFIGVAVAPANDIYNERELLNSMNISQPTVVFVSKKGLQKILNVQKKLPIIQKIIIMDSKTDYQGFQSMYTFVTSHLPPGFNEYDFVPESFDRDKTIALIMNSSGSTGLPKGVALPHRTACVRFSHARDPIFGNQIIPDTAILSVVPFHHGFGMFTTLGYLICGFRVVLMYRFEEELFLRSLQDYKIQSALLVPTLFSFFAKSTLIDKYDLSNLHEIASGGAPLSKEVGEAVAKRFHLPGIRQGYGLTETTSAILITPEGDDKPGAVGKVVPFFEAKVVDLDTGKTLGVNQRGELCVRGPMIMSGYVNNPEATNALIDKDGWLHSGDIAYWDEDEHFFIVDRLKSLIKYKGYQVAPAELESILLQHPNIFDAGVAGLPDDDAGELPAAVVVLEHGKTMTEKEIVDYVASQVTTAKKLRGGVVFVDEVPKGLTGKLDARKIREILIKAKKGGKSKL

Compound | composite z-score [1] | composite z-score [2] | composite z-score [3] | composite z-score [4] | composite z-score [5] | composite z-score [6] | z-score [7] | composite z-score [8] | composite z-score [9] | z-score [10] | composite z-score [11] | z-score [12] | z-score [13] | z-score [14] | z-score [15] | composite z-score [16] | composite z-score [17] | composite z-score [18] | composite z-score [19] | composite z-score [20]
COc1ccc(CCNC(=O)[C@@H]2c3ccccc3C(=O)N(Cc3ccccc3C(F)(F)F)[C@H]2c2ccc(CO)cc2)cc1 | 0.263 | 0.656 | 0.495 | -0.731 | 0.566 | -0.388 | 1.07 | -0.526 | 0.665 | 0.912 (inactive) | -0.189 | -2.64 (inactive) | -0.984 (inactive) | -0.295 (inactive) | -0.132 (inactive) | -0.752 | -0.168 | -1.27 | 0.714 | -0.25
O=C(Nc1cc(Br)ccc1C(=O)NCc1cccc(O)c1)c1ccccc1 | 1.95 | 1.02 | 0.243 | 0.828 | 0.0635 | 0.324 | 0.252 | -0.241 | 1.01 | -0.0565 (inactive) | 0.189 | -2.32 (inactive) | -0.26 (inactive) | -0.374 (inactive) | -0.334 (inactive) | 0.827 | 0.129 | 0.476 | 0.533 | 0.349
CN(C)CCCC[C@@H]1NC(=O)[C@H]2C[C@@H](C(=O)NCCCCCCNC(=O)CS)[C@@H](c3ccc(O)cc3)N2C1=O | 0.135 | 0.0218 | 1.05 | -0.934 | 1.32 | 0.804 | -0.685 | 0.628 | -0.149 | 0.78 (inactive) | -0.261 | -0.898 (inactive) | -0.113 (inactive) | -1.21 (inactive) | -0.887 (inactive) | -1.05 | -0.224 | 1.13 | 0.753 | 1.92
CCOC(=O)C[C@H]1[C@H](OC(=O)c2ccc(C(=O)c3ccccc3)cc2)[C@@H](NC(=O)C2CCCCC2)c2cc(OCCCO)ccc2N1C(=O)Cc1ccc(OC)cc1 | 0.027 | 0.785 | 0.494 | 0.441 | 0.432 | 0.0799 | 1.36 | 0.942 | 0.221 | 0.13 (inactive) | 0.354 | -0.281 (inactive) | 0.193 (inactive) | 1.24 (inactive) | -0.0721 (inactive) | 0.519 | 0.0497 | 0.192 | 1.24 | 0.761
C#CCNS(=O)(=O)N(C)C | 0.446 | 0.928 | 0.17 | 0.276 | 0.103 | 0.203 | 0.497 | 0.643 | 0.0088 | 0.991 (inactive) | -0.006 | 0.251 (inactive) | -0.441 (inactive) | -0.882 (inactive) | 0.526 (inactive) | 0.0573 | -0.222 | 0.073 | 0.0442 | 0.666
COC(=O)[C@@]1(Cc2ccccc2)[C@H]2c3cc(C(=O)N4CCCC4)n(CCO)c3C[C@H]2CN1C(=O)c1ccccc1 | 0.931 | 0.992 | 0.747 | 0.488 | 0.961 | 0.0586 | 0.841 | -0.493 | 1.12 | 0.891 (inactive) | 1.42 | -1.08 (inactive) | 0.0984 (inactive) | -0.189 (inactive) | 0.0581 (inactive) | 1.97 | 1.4 | 3.21 | 3.41 | -1.01
